For 32 compounds, inhibition results are on record in ChEMBL document CHEMBL4808148, “HDAC6 screening dataset using tau-based substrate in an enzymatic assay yields selective inhibitors and activators” (2021).

About 150 (2.7%) of roughly 5,600 compounds showed an effect of 50% or more. Shown is part of a subset that was picked to be rich in strong results.

The assay addresses T1, Protein deacetylase HDAC6 (Homo sapiens) (UniProt Q9UBN7).
T1 sequence (whole entry): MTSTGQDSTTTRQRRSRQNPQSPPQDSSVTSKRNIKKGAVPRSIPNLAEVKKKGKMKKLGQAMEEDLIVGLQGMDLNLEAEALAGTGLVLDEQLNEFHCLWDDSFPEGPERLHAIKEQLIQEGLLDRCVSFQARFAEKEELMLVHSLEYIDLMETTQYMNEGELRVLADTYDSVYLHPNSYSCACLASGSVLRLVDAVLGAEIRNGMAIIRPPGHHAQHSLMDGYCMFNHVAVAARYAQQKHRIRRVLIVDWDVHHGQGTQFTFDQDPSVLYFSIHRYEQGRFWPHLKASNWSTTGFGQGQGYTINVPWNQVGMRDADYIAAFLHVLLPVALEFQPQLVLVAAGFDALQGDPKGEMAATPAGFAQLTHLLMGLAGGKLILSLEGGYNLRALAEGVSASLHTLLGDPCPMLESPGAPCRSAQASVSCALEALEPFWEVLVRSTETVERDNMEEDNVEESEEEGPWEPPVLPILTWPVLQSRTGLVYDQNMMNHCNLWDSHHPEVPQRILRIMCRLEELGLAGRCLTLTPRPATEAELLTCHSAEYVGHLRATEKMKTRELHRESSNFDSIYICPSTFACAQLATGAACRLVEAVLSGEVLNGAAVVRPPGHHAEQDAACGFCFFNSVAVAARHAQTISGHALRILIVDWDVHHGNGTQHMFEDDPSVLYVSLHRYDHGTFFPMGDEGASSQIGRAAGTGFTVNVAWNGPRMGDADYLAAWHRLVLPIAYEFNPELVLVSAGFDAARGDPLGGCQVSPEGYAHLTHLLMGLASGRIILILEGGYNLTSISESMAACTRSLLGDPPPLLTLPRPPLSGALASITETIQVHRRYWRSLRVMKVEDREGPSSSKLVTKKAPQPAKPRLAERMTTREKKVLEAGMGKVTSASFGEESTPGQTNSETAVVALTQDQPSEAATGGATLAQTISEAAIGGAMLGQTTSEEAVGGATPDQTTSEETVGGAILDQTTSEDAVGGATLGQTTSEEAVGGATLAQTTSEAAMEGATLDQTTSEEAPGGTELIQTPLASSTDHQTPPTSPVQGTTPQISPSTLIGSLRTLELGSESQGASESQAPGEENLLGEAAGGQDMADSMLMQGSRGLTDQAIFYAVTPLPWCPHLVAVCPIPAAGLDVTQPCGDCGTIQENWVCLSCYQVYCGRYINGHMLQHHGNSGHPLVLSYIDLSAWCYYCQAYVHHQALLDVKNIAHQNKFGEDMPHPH
The conditions noted are these: at 10 µM.
Take `CCOc1ccc(-n2c([C@@H](C)N(Cc3cccnc3)C(=O)Cc3ccc(OC(F)(F)F)cc3)nc3ncccc3c2=O)cc1`: the inhibition is -2.97%.

As for `CC[C@@H](Nc1c(Nc2cccc(C(=O)N(C)C)c2O)c(=O)c1=O)c1ccc(C)o1`, the inhibition was -5.03%.

With `N#C/C(=C\c1ccc(O)c(O)c1)C(=O)NCCCc1ccccc1`, the inhibition was 17.5%.

For the compound `CCCCc1nc(-c2ccc(OCCCN(CC)CC)cc2)cn1-c1ccc(Oc2ccc(Cl)cc2)cc1`, the inhibition is 9.56%.

With `CCCCOC(=O)c1cc2c(cn1)[nH]c1ccccc12`, the inhibition was determined as 36%.

For `O=C(NC1CC1)c1cc(-c2cccs2)on1`, the inhibition came to 60.8%.

With `COc1ccc2c(c1)C(C(=O)N(Cc1ccc(N(C)C)cc1)c1ccc(C(C)C)cc1)CCC2` (configuration not stated), the inhibition is -3.38%.

Turning to `CCCCNc1ncc(-c2ccc(CN3CCOCC3)cn2)c(N[C@H]2CC[C@H](O)CC2)n1`, the inhibition is -9.04%.

Regarding `N#C/C(=C\c1ccc(O)c(O)c1)C(=O)NCc1ccccc1`, the inhibition amounted to 54.9%.

Turning to `Nc1nncs1`, the inhibition worked out at 60.9%.

On to `FC(F)(F)c1cccc(-c2noc(-c3cc(-c4ccccc4)c(C(F)(F)F)s3)n2)c1`, for which the inhibition is -4.64%.

As to `CC(=O)Nc1ncc([N+](=O)[O-])s1`, the inhibition was -3.88%.

In the case of `O=c1c2ccccc2nc2n1CCCCC2`, the inhibition is 17.6%.

In the case of `CCCCOCCOc1nc(-c2ccc(C(=O)O)c(F)c2)sc1C`, the inhibition is 0.11%.

In the case of `O=C(Nc1ccncc1)c1cc([N+](=O)[O-])ccc1Cl`, the inhibition is -9.26%.

Turning to `O=C(O)CN1C(=O)c2cccc3cccc(c23)C1=O`, the inhibition is 5.8%.

Turning to `CCN(CC)CCn1c(=O)c(Cc2ccc(OC)cc2)nc2ccccc21`, the inhibition stood at -4.21%.

Take `Cc1ccc(S(=O)(=O)Nc2nc3ccccc3nc2Nc2ccc3nsnc3c2)cc1`: the inhibition is 1.65%.

As to `COc1cccc(N2CCN(C3=Nc4c(F)cccc4[C@H](CC(=O)O)N3c3cc(C(F)(F)F)ccc3OC)CC2)c1`, the inhibition is -7.43%.

Regarding `Cc1cc(C)c(N(Cc2ccccc2)S(=O)(=O)c2ccc(OCCNC(=O)c3cc4ccccc4o3)cc2)c(C(=O)NO)c1`, the inhibition was determined as -0.11%.

With `CCCCOc1ccc(CC(=O)NO)cc1`, the inhibition turned out to be 75.5%.

`O=C(O)[C@H](Cc1c[nH]c2ccccc12)N1C(=O)c2ccccc2C1=O`: the inhibition was found to be 3.67%.

As for `COC(=O)Nc1nc2cc(C(=O)c3ccccc3)ccc2[nH]1`, the inhibition was 6.52%.

As for `O=C(O)Cc1nn(Cc2nc3cc(C(F)(F)F)ccc3s2)c(=O)c2ccccc12`, the inhibition is -1.1%.

For the compound `OC(c1ccc(-c2ccc(CN3CCN(Cc4ccncc4)CC3)cc2)c(F)c1)(C(F)(F)F)C(F)(F)F`, the inhibition was -2.34%.

`COC(=O)[C@H](CC(C)C)NC(=O)c1ccc(NC[C@@H](N)CS)cc1-c1cccc2ccccc12`: the inhibition is 3.13%.

For `CC(C)(N)c1cc(C(=O)N[C@@H]2CCc3ccc(Oc4ccnc5c4CCC(=O)N5)cc3C2)cc(C(F)(F)F)c1`, the inhibition was -1.36%.

Regarding `Cc1ccc2[nH]c(=O)c(C3=NN(C(=O)CCC(=O)O)C(c4ccc(Br)cc4)C3)c(-c3ccccc3)c2c1` (configuration not stated), the inhibition worked out at -0.13%.

For the compound `O=C(/C=C/c1ccc(O)c(O)c1)c1ccc(O)cc1O`, the inhibition was 99.2%.

Take `COc1cccc(NC(=O)/C=C/c2ccc(Cl)cc2)c1`: the inhibition amounted to 91.8%.

In the case of `NCc1ccc(S(N)(=O)=O)cc1`, the inhibition stood at 0.53%.

For `C[C@H](NCc1ccc(OCc2ccccc2F)cc1)C(N)=O`, the inhibition is 69.9%.
